Test results taken from PubChem BioAssay (Tox21).
A number with no mark means an inactive call. Results filed as inconclusive are left out. A call without a number means that no potency is given here. Activity calls are given as the source filed them. Unless noted, calls follow the shape of the dose curve; as a rule, active = well fitted curve in the direction sought with a large enough effect in the repeat runs; inconclusive = weak or mixed curves; inactive = no such curve, though single readings can be large; an effect the other way counts as inactive or inconclusive.

Tests used:
[1] = target: Luciferin 4-monooxygenase (Photinus pyralis) (UniProt P08659); experiment: qHTS assay to identify small molecule inhibitors of firefly luciferase (AID 1224835); also: nearly all actives have a fitted effect of over 25% in size; also: potency is read from the fitted curve at half-maximal effect
Outline: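 Quantitative HTS format; KM concentrations of both substrates. Purified P. pyralis FLuc activity quantified from luminescence images.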

[2] = qHTS assay to identify small molecule agonists of the constitutive androstane receptor (CAR) signaling pathway - cell viability counter screen (AID 1224836); also: nearly all actives have a fitted effect of over 45% in size; also: potency is read from the fitted curve at half-maximal effect
Outline: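 Double-stable HepG2 hepatoma cells (hCAR plus CYP2B6-2.2kb) are treated for 23 h at 37 C with test compounds in 15-point concentration series. PK11195 at 0.75 uM final is co-added. Cell viability is quantified by CellTiter-Fluor.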

[3] = qHTS assay to identify small molecule antagonists of the constitutive androstane receptor (CAR) signaling pathway - cell viability counter screen (AID 1224837); also: nearly all actives have a fitted effect of over 45% in size; also: potency is read from the fitted curve at half-maximal effect
Outline: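 Cells are seeded, rested 4 hr at 37 C/5% CO2, dosed with compound (15-point series) and 50 nM CITCO, incubated a further 23 hr, and then CellTiter-Fluor reagent is added before fluorescence is read. The line is HepG2 with stable hCAR and CYP2B6-2.2kb.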

[4] = qHTS assay to identify small molecule antagonists of the estrogen related receptor signaling pathway with the pleiotropic PPARgamma coactivator (PGC) from Tox21 10K library - cell viability counter screen (AID 1224840; active = well fitted cell-killing curve with a large enough effect in the repeat runs, not every such curve was filed as active; also: nearly all actives have a fitted effect of over 40% in size)
Outline: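 Cell viability is measured by CellTiter-Fluor fluorescence in PGC/ERR cells that receive compounds after a 6-hour attachment period and are then incubated 17.5 hours at 37 C.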

[5] = qHTS assay to identify small molecule agonists of the estrogen related receptor signaling pathway with the pleiotropic PPARgamma coactivator (PGC) from Tox21 10K library (AID 1224842); also: nearly all actives have a fitted effect of over 15% in size
Outline: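 PGC/ERR reporter cells (NTP line) were seeded 2,000 per well, rested 6 h at 37 C/5% CO2, then pin-dosed with compounds in DMSO for 18 h at 37 C; luciferase read by One-Glo luminescence after 30 min at room temperature.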

[6] = qHTS assay to identify small molecule agonists of the hypoxia (HIF-1) signaling pathway - cell viability counter screen (AID 1224844; calls by dose curve; also: nearly all actives have a fitted effect of over 50% in size)
Outline: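 Viability counter screen: HRE-bla ME-180 cells plated 5 hrs before compound addition, treated 17 hrs at 37C and 5% CO2, then CellTiter-Glo added after the FRET reporter read; luminescence after 30 min.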

[7] = qHTS assay to identify small molecule agonists of the hypoxia (HIF-1) signaling pathway (AID 1224846; active = well fitted activation curve with a large enough effect in the signal ratio in the repeat runs, not every such curve was filed as active; the % refers to the signal ratio)
Outline: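 Agonist mode reporter screen. ME-180 cells stably expressing bla under HRE control received test compounds in DMSO for 17 hrs (37C, 5% CO2), and beta-lactamase activity was then detected with the CCF4-AM FRET substrate.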

[8] = qHTS assay to identify small molecule agonists of H2AX - cell viability counter screen (AID 1224847; calls by dose curve; also: top concentration of the series differs between compounds; nearly all actives have a fitted effect of over 30% in size)
Outline: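 For this counter screen, overnight-attached CHO-K1 cells received test compounds (15 concentrations, 0.76% DMSO final); 3 hr later at 37C, CellTiter-Glo reagent was added and luminescence recorded after 30 min at room temperature.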

[9] = qHTS assay to identify small molecule antagonists of the estrogen related receptor (ERR) signaling pathway from Tox21 library (AID 1224848); also: nearly all actives have a fitted effect of over 50% in size; also: potency is read from the fitted curve at half-maximal effect
Outline: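 Tox21 10K compounds in DMSO tested for ERR pathway antagonism in NTP's ERR cell line; 18 h, 37 C exposure; ONE-Glo luminescence.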

[10] = qHTS assay to identify small molecule agonists of the estrogen related receptor (ERR) signaling pathway from Tox21 library (AID 1224849; calls by dose curve; also: nearly all actives have a fitted effect of over 15% in size); details: ERR reporter cell line, ONE-Glo luciferase, 18 h; at 92.4 µM (top of the series) unless noted
Outline: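 Quantitative HTS in agonist format: NTP ERR cell line, compounds transferred in DMSO after 6 h plating, 18 h incubation at 37 C, ONE-Glo luminescence endpoint.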

[11] = qHTS RealTime-Glo MT Cell Viability Assay in HEK293 cells - 32 hour (AID 1224868); also: nearly all actives have a fitted effect of over 50% in size; also: potency is read from the fitted curve at half-maximal effect
Outline: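 Luminescence generated by NanoLuc from substrate produced by living HEK293 cells served as the viability signal. Each value reflects the reading at its stated time point during continuous 40 h compound exposure at 37 C.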

[12] = A CellTox Green Cytotoxicity Assay to monitor cytotoxicity in HEK293 cells - 0 hour (AID 1224869); also: nearly all actives have a fitted effect of over 50% in size
Outline: (§1)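 Dead-cell fluorescence measured kinetically: asymmetric cyanine dye, HEK293, 600 cells/well, 5 h settle, 23 nL cpd/DMSO, 37 C, reads 0–40 h every 8 h.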

[13] = qHTS RealTime-Glo MT Cell Viability Assay in HepG2 cells - 40 hour (AID 1224870); also: nearly all actives have a fitted effect of over 50% in size; also: potency is read from the fitted curve at half-maximal effect
Outline: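 HepG2 cells mixed with RealTime-Glo MT reagents (NanoLuc plus cell-permeant prosubstrate) were seeded at 600 cells/well, incubated 5 h at 37 C/5% CO2, then pinned with compounds in DMSO; nonlytic luminescence tracked viability during 40 h treatment.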

[14] = A CellTox Green Cytotoxicity Assay to monitor cytotoxicity in HEK293 cells - 40 hour (AID 1224871); also: nearly all actives have a fitted effect of over 45% in size; also: potency is read from the fitted curve at half-maximal effect
Outline: as §1

[15] = qHTS assay to identify small molecule antagonists of the estrogen related receptor signaling pathway with the pleiotropic PPARgamma coactivator (PGC) from Tox21 10K library (AID 1224841; call rule not given here; also: potency is read from the fitted curve at half-maximal effect)
Outline: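 Cells stably carrying the PGC/ERR reporter, seeded at 2,000 per well, received pin-transferred compounds 6 h post-plating. Exposure lasted 18 h at 37 C. Signal: One-Glo luminescence.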

[16] = qHTS assay to identify small molecule agonists of H2AX (AID 1224845; active = well fitted activation curve with a large enough effect in the signal ratio in the repeat runs, not every such curve was filed as active; the % refers to the signal ratio)
Outline: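 Wild-type CHO-K1 cells plated overnight, then exposed 3 hr at 37C to compounds at 15 concentrations (0.76% DMSO). Lysed, then HTRF anti-pH2AX(S139)-cryptate/anti-H2AX-d2 detection after 24 hr at room temperature; emissions 665 and 620 nm.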

[17] = qHTS RealTime-Glo MT Cell Viability Assay in HepG2 cells - 24 hour (AID 1224867); also: nearly all actives have a fitted effect of over 50% in size; also: potency is read from the fitted curve at half-maximal effect
Outline: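 Tox21 10K library screened in qHTS format on HepG2 cells carrying RealTime-Glo reagents. Compounds were added after a 5 h preincubation, and the luminescent signal from continuous culture was measured repeatedly during 40 h treatment.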

[18] = target: Thyrotropin receptor (Homo sapiens) (UniProt P16473); experiment: qHTS assay to identify small molecule agonists of the thyroid stimulating hormone receptor (TSHR) signaling pathway (AID 1224843; calls by dose curve; also: nearly all actives have a fitted effect of over 45% in size; also: potency is read from the fitted curve at half-maximal effect)
Outline: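 Using 15 concentrations per compound in triplicate, cAMP production was monitored in TSHR-HEK293 cells after 30 min compound incubation at RT; HTRF reagents followed, with fluorescence intensity recorded after 1 h.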

[19] = target: Nuclear receptor subfamily 1 group I member 3 (Homo sapiens) (UniProt Q14994); experiment: qHTS assay to identify small molecule agonists of the constitutive androstane receptor (CAR) signaling pathway (AID 1224839);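 also: HepG2 cells stably carrying human CAR and a CYP2B6 luciferase reporter; nearly all actives have a fitted effect of over 15% in size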
Outline: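 Readout: firefly luciferase luminescence via ONE-Glo. System: HepG2 double-stable for hCAR and CYP2B6-2.2kb. Conditions: 15-point compound titration, PK11195 at 0.75 uM final, 24 h incubation.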

Sequence of Nuclear receptor subfamily 1 group I member 3 (Homo sapiens) (Q14994 whole entry, looked up): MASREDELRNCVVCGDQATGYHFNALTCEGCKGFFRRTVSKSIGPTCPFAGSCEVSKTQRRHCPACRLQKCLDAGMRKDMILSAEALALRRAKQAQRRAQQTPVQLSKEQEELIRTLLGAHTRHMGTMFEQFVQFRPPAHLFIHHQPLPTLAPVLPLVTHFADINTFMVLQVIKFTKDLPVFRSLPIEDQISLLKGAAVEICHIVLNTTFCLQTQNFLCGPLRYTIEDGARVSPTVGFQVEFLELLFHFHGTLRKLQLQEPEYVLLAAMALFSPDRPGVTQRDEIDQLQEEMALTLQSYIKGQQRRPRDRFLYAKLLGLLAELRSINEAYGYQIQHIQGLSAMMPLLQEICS
Sequence of Luciferin 4-monooxygenase (Photinus pyralis) (P08659 whole entry, looked up): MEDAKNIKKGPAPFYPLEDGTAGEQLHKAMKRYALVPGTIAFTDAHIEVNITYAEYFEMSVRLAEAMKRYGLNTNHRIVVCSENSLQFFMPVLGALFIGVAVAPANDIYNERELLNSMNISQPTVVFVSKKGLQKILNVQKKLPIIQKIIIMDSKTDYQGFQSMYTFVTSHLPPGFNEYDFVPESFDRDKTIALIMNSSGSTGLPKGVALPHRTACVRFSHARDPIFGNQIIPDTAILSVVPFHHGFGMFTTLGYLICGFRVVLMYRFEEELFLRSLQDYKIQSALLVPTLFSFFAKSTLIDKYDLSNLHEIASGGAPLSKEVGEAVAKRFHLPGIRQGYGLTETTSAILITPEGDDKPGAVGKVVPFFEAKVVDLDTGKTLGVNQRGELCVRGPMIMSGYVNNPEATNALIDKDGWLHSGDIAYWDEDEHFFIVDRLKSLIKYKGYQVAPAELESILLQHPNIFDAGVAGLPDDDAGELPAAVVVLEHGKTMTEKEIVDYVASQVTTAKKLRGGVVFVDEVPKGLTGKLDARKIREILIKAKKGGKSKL
Sequence of Thyrotropin receptor (Homo sapiens) (P16473 whole entry, looked up): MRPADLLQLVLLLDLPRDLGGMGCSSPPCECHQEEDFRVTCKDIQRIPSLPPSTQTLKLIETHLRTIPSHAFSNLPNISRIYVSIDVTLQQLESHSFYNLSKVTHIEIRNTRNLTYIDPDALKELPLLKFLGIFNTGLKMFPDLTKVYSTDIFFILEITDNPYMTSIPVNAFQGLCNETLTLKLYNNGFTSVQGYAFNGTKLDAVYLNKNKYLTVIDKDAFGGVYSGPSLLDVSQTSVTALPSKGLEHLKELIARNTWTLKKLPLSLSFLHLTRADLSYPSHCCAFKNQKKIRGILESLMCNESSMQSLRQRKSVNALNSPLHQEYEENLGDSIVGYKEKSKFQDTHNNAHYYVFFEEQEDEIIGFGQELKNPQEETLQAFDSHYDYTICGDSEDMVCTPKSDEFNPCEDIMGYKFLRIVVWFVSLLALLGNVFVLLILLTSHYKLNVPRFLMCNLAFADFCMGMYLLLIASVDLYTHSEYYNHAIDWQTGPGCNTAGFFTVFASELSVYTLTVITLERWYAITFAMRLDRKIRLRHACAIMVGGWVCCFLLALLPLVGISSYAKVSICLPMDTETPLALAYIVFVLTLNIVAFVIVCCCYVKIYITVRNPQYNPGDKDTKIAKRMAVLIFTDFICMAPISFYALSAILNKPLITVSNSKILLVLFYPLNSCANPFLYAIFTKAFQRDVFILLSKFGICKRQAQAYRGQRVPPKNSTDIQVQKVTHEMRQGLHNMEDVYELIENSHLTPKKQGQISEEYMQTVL

COC(=O)CC(C)CCC=C(C)C (stereo not given)
Potency [1]: inactive
Potency [2]: inactive
Potency [3]: inactive
Potency [4]: inactive
Potency [5]: inactive
Potency [6]: inactive
outcome [7]: inactive
Potency [8]: inactive
Potency [9]: inactive
activity change, positive = activation [10]: 1.82%
Potency [11]: inactive
Potency [12]: inactive
Potency [13]: inactive
Potency [14]: inactive

CCCCCCCCCCc1ccccc1
Potency [1]: inactive
Potency [2]: inactive
Potency [3]: inactive
Potency [4]: inactive
Potency [15]: inactive
Potency [5]: inactive
Potency [6]: inactive
Potency [16]: inactive
outcome [7]: inactive
Potency [8]: inactive
Potency [9]: inactive
activity change, positive = activation [10]: 0.758%
Potency [17]: inactive
Potency [11]: inactive
Potency [12]: inactive
Potency [13]: inactive
Potency [14]: inactive

CC(C)=CC1CC(C)CCO1 (stereo not given)
Potency [1]: inactive
Potency [2]: inactive
Potency [3]: inactive
Potency [4]: inactive
Potency [18]: inactive
Potency [16]: inactive
outcome [7]: inactive
Potency [8]: inactive
Potency [17]: inactive
Potency [11]: inactive
Potency [12]: inactive
Potency [13]: inactive
Potency [14]: inactive

[O]=[Zr]
Potency [1]: 39.8 µM (active)
Potency [2]: inactive
Potency [3]: inactive
Potency [4]: inactive
Potency [15]: inactive
Potency [5]: inactive
Potency [16]: inactive
outcome [7]: inactive
Potency [8]: inactive
Potency [9]: inactive
activity change, positive = activation [10]: 5.09%
Potency [17]: inactive
Potency [11]: inactive
Potency [13]: inactive
Potency [14]: inactive

O=C(O)CCCCCCC(=O)O
Potency [1]: inactive
Potency [2]: inactive
Potency [3]: inactive
Potency [4]: inactive
Potency [18]: inactive
Potency [6]: inactive
Potency [16]: inactive
outcome [7]: inactive
Potency [8]: inactive
Potency [17]: inactive
Potency [11]: inactive
Potency [12]: inactive
Potency [13]: inactive
Potency [14]: inactive

CCCCCCCOC(=O)c1ccccc1C(=O)OCCCCCCC
Potency [1]: inactive
Potency [2]: inactive
Potency [3]: inactive
Potency [4]: inactive
Potency [15]: inactive
Potency [5]: inactive
Potency [18]: inactive
Potency [6]: inactive
Potency [16]: inactive
outcome [7]: inactive
Potency [9]: inactive
activity change, positive = activation [10]: 1.61%
Potency [17]: inactive
Potency [11]: inactive
Potency [12]: inactive
Potency [13]: inactive
Potency [14]: inactive

O[C@@H](c1cc(C(F)(F)F)nc2c(C(F)(F)F)cccc12)[C@H]1CCCCN1
Potency [1]: inactive
Potency [2]: 29.8 µM (active)
Potency [3]: 29.8 µM (active)
Potency [19]: inactive
Potency [15]: inactive
Potency [5]: inactive
Potency [18]: inactive
outcome [7]: inactive
activity change, positive = activation [10]: -63.8% [at 42.5 µM]
Potency [17]: 16.9 µM (active)
Potency [11]: 8.49 µM (active)
Potency [12]: inactive
Potency [13]: 13.4 µM (active)
Potency [14]: 23.9 µM (active)

CCCCCCCCCCCCCCCC
Potency [1]: inactive
Potency [2]: inactive
Potency [3]: inactive
Potency [4]: inactive
Potency [15]: inactive
Potency [18]: inactive
Potency [6]: inactive
Potency [16]: inactive
outcome [7]: inactive
Potency [9]: inactive
activity change, positive = activation [10]: 3.33%
Potency [17]: inactive
Potency [11]: inactive
Potency [12]: inactive
Potency [13]: inactive
Potency [14]: inactive

Cc1cc(C)c(C=O)c(C)c1
Potency [1]: inactive
Potency [2]: inactive
Potency [3]: inactive
Potency [4]: inactive
Potency [18]: inactive
Potency [6]: inactive
Potency [16]: inactive
outcome [7]: inactive
Potency [8]: inactive
Potency [17]: inactive
Potency [11]: inactive
Potency [12]: inactive
Potency [13]: inactive
Potency [14]: inactive

CC1CCCCN1CCCOC(=O)c1ccc(OC2CCCCC2)cc1 (stereo not given)
Potency [1]: inactive
Potency [2]: inactive
Potency [3]: inactive
Potency [4]: inactive
Potency [15]: inactive
Potency [18]: 26.6 µM (active)
Potency [6]: inactive
Potency [16]: inactive
outcome [7]: inactive
Potency [8]: inactive
Potency [9]: 11.9 µM (active)
activity change, positive = activation [10]: -35.8% [at 42.5 µM]
Potency [11]: 21.3 µM (active)
Potency [12]: inactive

CCO[Si](C)(C)OCC
Potency [1]: inactive
Potency [2]: inactive
Potency [3]: inactive
Potency [19]: inactive
Potency [15]: 24.3 µM (active)
Potency [5]: inactive
Potency [18]: inactive
Potency [6]: inactive
Potency [16]: inactive
outcome [7]: inactive
Potency [8]: inactive
Potency [9]: inactive
activity change, positive = activation [10]: -0.643%
Potency [11]: inactive
Potency [14]: inactive

Cc1c(C(=O)O)cccc1[N+](=O)[O-]
Potency [1]: inactive
Potency [2]: inactive
Potency [3]: inactive
Potency [19]: inactive
Potency [18]: inactive
Potency [6]: inactive
Potency [16]: inactive
outcome [7]: inactive
Potency [17]: inactive
Potency [11]: inactive
Potency [12]: inactive
Potency [13]: inactive
Potency [14]: inactive

CCCCCCCCCCCCCc1ccccc1
Potency [1]: inactive
Potency [2]: inactive
Potency [3]: inactive
Potency [4]: inactive
Potency [18]: inactive
Potency [6]: inactive
Potency [16]: inactive
outcome [7]: inactive
Potency [8]: inactive
Potency [17]: inactive
Potency [11]: inactive
Potency [12]: inactive
Potency [14]: inactive

Cc1occc1SSc1ccoc1C
Potency [1]: inactive
Potency [2]: inactive
Potency [3]: inactive
Potency [19]: inactive
Potency [18]: inactive
outcome [7]: inactive
Potency [8]: inactive
Potency [11]: inactive
Potency [12]: inactive
Potency [13]: inactive
Potency [14]: 54.9 µM (active)
